# From ChEMBL document CHEMBL2218924, “A broad activity screen in support of a chemogenomic map for kinase signalling research and drug discovery” (Biochem J, 2013)
# Tests used:
# [1] = target: Tyrosine-protein kinase SYK (Homo sapiens) (UniProt P43405); conditions: at 10 µM
# [2] = target: T1, Mitogen-activated protein kinase kinase kinase 7 (Homo sapiens) (UniProt O43318); conditions: at 1 µM
# T1 sequence (whole entry): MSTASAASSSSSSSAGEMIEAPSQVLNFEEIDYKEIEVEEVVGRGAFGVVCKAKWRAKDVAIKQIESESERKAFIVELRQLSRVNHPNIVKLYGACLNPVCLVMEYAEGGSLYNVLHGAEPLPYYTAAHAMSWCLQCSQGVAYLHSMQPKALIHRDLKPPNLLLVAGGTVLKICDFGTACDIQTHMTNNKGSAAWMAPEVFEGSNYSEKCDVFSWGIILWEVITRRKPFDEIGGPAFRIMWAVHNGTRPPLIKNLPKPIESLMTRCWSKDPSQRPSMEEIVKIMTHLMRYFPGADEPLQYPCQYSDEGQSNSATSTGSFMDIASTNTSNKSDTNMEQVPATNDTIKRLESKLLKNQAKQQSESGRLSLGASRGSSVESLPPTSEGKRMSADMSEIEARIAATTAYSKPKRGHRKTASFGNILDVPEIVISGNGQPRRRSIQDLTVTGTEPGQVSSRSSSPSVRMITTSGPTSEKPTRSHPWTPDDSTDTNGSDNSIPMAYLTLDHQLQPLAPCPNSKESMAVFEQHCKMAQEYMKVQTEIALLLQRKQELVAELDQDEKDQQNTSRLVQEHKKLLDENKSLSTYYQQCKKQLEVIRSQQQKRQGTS
# [3] = target: T1, Mitogen-activated protein kinase kinase kinase 7 (Homo sapiens); conditions: at 10 µM
# [4] = target: T2, Serine/threonine-protein kinase TAO1 (Homo sapiens) (UniProt Q7L7X3); conditions: at 1 µM
# T2 sequence (whole entry): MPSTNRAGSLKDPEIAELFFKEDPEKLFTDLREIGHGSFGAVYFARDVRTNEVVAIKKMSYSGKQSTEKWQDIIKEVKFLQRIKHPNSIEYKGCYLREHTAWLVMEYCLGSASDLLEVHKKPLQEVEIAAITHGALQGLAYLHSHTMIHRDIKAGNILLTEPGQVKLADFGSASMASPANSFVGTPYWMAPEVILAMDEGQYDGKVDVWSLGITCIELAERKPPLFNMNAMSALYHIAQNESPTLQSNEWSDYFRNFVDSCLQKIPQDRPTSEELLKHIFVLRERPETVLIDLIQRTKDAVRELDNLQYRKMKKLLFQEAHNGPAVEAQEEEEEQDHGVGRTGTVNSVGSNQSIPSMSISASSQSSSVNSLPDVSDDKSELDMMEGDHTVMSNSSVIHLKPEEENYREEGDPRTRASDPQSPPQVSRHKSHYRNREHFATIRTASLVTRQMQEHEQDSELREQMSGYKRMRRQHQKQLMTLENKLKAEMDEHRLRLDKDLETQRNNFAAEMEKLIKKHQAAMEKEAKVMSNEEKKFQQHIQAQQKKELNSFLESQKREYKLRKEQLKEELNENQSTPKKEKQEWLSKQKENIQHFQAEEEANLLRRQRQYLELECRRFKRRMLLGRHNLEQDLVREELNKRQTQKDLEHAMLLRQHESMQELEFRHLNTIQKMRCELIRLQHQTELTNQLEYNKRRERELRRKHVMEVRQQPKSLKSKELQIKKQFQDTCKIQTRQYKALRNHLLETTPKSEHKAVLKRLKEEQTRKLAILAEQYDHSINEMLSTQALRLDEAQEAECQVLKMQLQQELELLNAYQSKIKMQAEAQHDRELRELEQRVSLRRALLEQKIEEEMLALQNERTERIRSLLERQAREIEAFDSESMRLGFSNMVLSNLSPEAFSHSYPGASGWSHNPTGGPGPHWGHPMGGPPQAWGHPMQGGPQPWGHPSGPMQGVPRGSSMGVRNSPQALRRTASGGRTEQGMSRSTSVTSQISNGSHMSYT
# [5] = target: T2, Serine/threonine-protein kinase TAO1 (Homo sapiens); conditions: at 10 µM
# [6] = target: T3, Serine/threonine-protein kinase TBK1 (Homo sapiens) (UniProt Q9UHD2); conditions: at 1 µM
# T3 sequence (whole entry): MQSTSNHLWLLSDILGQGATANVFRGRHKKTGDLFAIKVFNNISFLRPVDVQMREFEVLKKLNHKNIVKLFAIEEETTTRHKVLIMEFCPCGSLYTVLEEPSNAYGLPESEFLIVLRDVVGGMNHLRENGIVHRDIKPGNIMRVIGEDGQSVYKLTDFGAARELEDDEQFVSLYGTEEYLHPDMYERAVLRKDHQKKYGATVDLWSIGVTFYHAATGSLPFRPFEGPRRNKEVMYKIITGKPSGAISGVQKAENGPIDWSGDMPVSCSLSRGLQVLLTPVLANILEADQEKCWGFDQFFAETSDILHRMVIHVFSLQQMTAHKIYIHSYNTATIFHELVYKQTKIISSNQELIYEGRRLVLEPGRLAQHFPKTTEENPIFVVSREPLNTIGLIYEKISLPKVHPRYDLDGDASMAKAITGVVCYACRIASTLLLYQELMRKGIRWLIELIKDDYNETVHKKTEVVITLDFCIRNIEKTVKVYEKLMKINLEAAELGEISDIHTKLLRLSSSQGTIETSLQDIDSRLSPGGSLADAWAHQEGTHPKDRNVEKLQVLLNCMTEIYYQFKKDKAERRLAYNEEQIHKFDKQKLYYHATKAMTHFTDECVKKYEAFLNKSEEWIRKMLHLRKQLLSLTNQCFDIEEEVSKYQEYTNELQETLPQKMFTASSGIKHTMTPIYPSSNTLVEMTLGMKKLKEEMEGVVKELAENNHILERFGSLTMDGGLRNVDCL
# [7] = target: T3, Serine/threonine-protein kinase TBK1 (Homo sapiens); conditions: at 10 µM
# [8] = target: Insulin receptor (Homo sapiens) (UniProt P06213); conditions: at 1 µM
# Sequence of Insulin receptor (Homo sapiens) (P06213 28-758 limits assumed): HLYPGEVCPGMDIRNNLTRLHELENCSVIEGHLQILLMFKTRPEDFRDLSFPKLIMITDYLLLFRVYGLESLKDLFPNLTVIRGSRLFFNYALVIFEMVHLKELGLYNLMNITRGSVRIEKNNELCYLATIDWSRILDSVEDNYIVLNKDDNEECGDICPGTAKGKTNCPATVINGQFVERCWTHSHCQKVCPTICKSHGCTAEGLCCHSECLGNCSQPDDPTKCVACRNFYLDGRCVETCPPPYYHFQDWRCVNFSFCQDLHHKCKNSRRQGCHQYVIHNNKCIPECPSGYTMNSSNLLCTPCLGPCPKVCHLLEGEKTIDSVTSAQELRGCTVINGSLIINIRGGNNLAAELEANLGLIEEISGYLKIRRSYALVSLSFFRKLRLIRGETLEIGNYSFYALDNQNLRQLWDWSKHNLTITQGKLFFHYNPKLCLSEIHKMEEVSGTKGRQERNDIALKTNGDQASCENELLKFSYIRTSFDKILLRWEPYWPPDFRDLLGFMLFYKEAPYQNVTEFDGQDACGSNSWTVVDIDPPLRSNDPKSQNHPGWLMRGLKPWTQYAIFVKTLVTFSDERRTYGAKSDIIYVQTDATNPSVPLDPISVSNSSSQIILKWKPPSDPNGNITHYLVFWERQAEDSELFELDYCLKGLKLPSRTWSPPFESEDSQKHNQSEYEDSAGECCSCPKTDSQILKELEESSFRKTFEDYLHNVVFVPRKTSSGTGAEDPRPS
# Sequence of Insulin receptor (Homo sapiens) (P06213 763-1382 limits assumed): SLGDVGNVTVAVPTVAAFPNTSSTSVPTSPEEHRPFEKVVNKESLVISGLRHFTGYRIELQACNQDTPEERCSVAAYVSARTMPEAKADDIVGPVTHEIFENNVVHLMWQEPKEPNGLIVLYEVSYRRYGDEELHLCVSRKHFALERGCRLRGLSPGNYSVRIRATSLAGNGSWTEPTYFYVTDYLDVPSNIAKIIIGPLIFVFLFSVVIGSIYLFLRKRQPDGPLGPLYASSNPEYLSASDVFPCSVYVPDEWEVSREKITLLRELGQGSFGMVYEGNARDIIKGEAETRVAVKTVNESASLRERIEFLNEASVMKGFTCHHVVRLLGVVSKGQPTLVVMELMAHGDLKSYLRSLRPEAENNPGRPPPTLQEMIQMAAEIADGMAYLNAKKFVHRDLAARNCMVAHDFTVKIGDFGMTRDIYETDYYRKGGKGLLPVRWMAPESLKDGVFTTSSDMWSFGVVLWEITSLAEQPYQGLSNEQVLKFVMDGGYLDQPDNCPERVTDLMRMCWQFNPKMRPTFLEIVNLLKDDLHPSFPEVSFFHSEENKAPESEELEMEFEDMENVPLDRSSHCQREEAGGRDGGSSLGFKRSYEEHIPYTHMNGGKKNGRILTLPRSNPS
compound,measurement,setting,value
O=C1Cc2c([nH]c3ccc(Br)cc23)-c2ccccc2N1,residual activity,[1],25%
same,residual activity,[2],81%
same,residual activity,[3],68%
same,residual activity,[4],76%
same,residual activity,[5],28%
same,residual activity,[6],53%
same,residual activity,[7],31%
same,residual activity,[8],95%
